Bioassay records deposited in PubChem by National Center for Advancing Translational Sciences (NCATS).
BAZ2B block: blocks human BAZ2B. Q9UIF8. AlphaScreen BAZ2B-H3K14Ac peptide displacement. Potency, µM (top dose mostly 114 µM), actives largely listed as inhibitors. actives 4.4% (n = 360,000). AID 504333; further: nearly all actives have a fitted effect of over 60% in size
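Protein-peptide AlphaScreen: BAZ2B 50 nM, b-H3K14Ac 50 nM, 1x PBS pH 7.4 + 0.01% Tween-20. Preincubation 30 min RT; cpd 30 min RT (top 110 uM); beads 20 min RT, light-protected.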
G9a inh: G9a (human) methyltransferase inhibition. G9a H3K9 monomethylation, AlphaScreen, 2 h. Potency, µM (highest dose often 102 µM), most hits filed as inhibitors. actives 8.8% (n = 350,000); further: nearly all actives have a fitted effect of over 75% in size
Target sequence (Q96KQ7 913-1193 limits assumed): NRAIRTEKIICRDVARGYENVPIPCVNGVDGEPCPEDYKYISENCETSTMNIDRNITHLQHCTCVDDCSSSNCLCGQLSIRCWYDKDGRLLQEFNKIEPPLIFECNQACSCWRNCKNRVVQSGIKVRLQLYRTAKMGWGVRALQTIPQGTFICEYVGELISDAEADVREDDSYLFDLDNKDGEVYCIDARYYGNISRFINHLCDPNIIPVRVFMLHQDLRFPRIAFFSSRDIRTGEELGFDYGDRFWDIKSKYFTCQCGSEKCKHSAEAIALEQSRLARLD
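Step 1: enzyme (final 20 nM) with compound, 15 min RT. Step 2: substrate peptide 500 nM and SAM 20 uM, 2 h RT. Step 3: anti-H3K9me1 antibody and AlphaScreen beads, 10 min, then plate read.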
JMJD2A Tudor: blocks the human JMJD2A Tudor domain. O75164. Potency, µM (highest dose often 114 µM), hits mostly inhibitors. AlphaScreen JMJD2A-Tudor / H3K4me3 peptide binding. actives 4.4% (n = 390,000). AID 504339; further: nearly all actives have a fitted effect of over 50% in size
L3MBTL1 inh: inhibitors of human L3MBTL1; Potency, µM (highest dose often 57.1 µM), hits mostly inhibitors; actives 0.66% (n = 230,000); AlphaScreen L3MBTL1–H3K9me1 peptide binding; further: nearly all actives have a fitted effect of over 60% in size
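L3MBTL1 (50 nM) pre-complexed 30 min with biotinylated H3(1-15)K9me1 peptide (75 nM), then compounds added for 30 min at room temperature; AlphaScreen streptavidin donor/nickel chelate acceptor beads (10 ug/mL final) read after 30 min dark incubation.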
HP1b binding inh: blocks HP1-beta chromodomain binding to methylated histone tails; AlphaScreen HP1-beta / biotin-H3K9me3 peptide binding; Potency, µM (titrated, usually from 114 µM), usual class: inhibitors; actives 0.56% (n = 390,000); further: nearly all actives have a fitted effect of over 70% in size
Target sequence (P83916 whole entry, looked up): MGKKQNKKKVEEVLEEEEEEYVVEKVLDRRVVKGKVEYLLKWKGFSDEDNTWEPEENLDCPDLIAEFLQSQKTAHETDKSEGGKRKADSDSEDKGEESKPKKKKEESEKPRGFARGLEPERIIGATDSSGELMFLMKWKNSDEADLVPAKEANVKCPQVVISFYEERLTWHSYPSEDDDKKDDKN
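Compound inhibition of the preformed complex between 50 nM HP1-beta and 50 nM biotinylated H3K9me3 peptide was read by AlphaScreen. Buffer was PBS pH 7.4 with 0.01% Tween-20. Incubations ran 30 min at room temperature, with 10 ug/mL donor/acceptor beads.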
Large screens that a line does not name were inactive. The list is not random: actives were taken first. Their share in the collection is about 11%. The call rests on the fitted dose curve; in most records, active means well fitted inhibition curve with a large enough effect; inconclusive means small, poorly fitted or top-dose-only effect; inactive means no such curve, though single readings can be large or run the other way.

CC(/C=C1\SC(=S)N(NC(=O)c2ccncc2)C1=O)=C\c1ccccc1	BAZ2B block inconclusive, G9a inh inconclusive, JMJD2A Tudor inconclusive
CCC(=O)N(C)/C=C1\Sc2ccccc2C1=O	BAZ2B block 56µM, G9a inh inconclusive
Cc1ccccc1Nc1cc(C(=O)NC2CCC(C)CC2)c2ccccc2n1 (centres undefined)	none (no result: BAZ2B block, L3MBTL1 inh)
CCOC(=O)c1ccc(OC(=O)c2cn(-c3cccc(OC)c3)c(=O)c3ccccc23)cc1	none (no result: L3MBTL1 inh)
CCOC(=O)C1=NNC2(CC(=O)N(c3cc(C)cc(C)c3)C2=O)C1 (centres undefined)	none (no result: L3MBTL1 inh)
Nc1nc(N2CCCCC2)nc2ccccc12	G9a inh 50.1µM
Cc1ccc(S(=O)(=O)CCC(=O)c2cccc([N+](=O)[O-])c2)cc1	G9a inh 1.4µM, JMJD2A Tudor 28µM, HP1b binding inh 45µM (no result: L3MBTL1 inh)
c1ccc(-c2csc(N3CCSCC3)n2)cc1	none
Cn1ccc(=S)c2ccccc21	G9a inh 32µM, JMJD2A Tudor 8.9µM (no result: BAZ2B block, L3MBTL1 inh)
COc1ccccc1N1CCN(C(=O)Cn2ncc3c2-c2cc(C)ccc2OC3)CC1	none (no result: L3MBTL1 inh)
S=C(NCCN1CCOCC1)N1CCN(c2cccc(Cl)c2)CC1	BAZ2B block 28µM, G9a inh 35µM, JMJD2A Tudor 8.9µM (no result: L3MBTL1 inh)
CCOc1cc(N2CCOCC2)c(OCC)cc1NC(=O)c1nn(CC)c(=O)c2ccccc12	BAZ2B block 50.1µM, G9a inh inconclusive, JMJD2A Tudor 50.1µM
Cc1cc2[nH]c3c4ccccc4nc(C)c3c2cc1C	JMJD2A Tudor inconclusive (no result: BAZ2B block, G9a inh, L3MBTL1 inh)
COc1ccc2cc3cc(C(=O)Nc4ccccc4C)oc3nc2c1	G9a inh inconclusive (no result: BAZ2B block, L3MBTL1 inh)
CCCCc1nnc2c(N(C)S(=O)(=O)c3ccccc3)nc3ccccc3n12	G9a inh 71µM
CC(C)c1nn2c(=O)cc(COC(=O)c3cccc(NC(=O)c4ccccc4F)c3)nc2s1	none (no result: L3MBTL1 inh)
CN1CCN(CCCNC(=O)c2cnn(-c3ccccc3)c2-n2cccc2)CC1	none (no result: L3MBTL1 inh)
O=C(NNC(=S)Nc1ccccc1)c1ccncc1	G9a inh inconclusive
CCOc1ccc(-c2nc(SC(C(C)=O)C(=O)N(C)C)c3c(=O)n(C)c(=O)n(C)c3n2)cc1 (centres undefined)	none (no result: L3MBTL1 inh)
Cc1ccc(-n2c(=O)c3c4c(sc3n(CC(=O)c3ccc(Cl)cc3)c2=O)CCC4)cc1C	none (no result: L3MBTL1 inh)
Cc1nc(SCC(=O)N2c3ccccc3NC(=O)CC2C)c2c(C)c(C)sc2n1 (centres undefined)	G9a inh 44.7µM
c1cnc2c(OCc3cn4cccnc4n3)cccc2c1	BAZ2B block inconclusive, G9a inh 3.16µM, JMJD2A Tudor inconclusive (no result: L3MBTL1 inh)
CCCCOC(=O)C1[C@H]2C(=O)N(Cc3cccs3)C[C@]23C=C[C@H]1O3 (some centres undefined)	BAZ2B block 79µM
CCC1CCC(N2CCN(c3ccc(F)cc3)CC2)CC1 (centres undefined)	G9a inh 44.7µM
CS(=O)(=O)N1CCN(c2ccc(NC(=O)C(c3ccccc3)c3ccccc3)cc2)CC1	G9a inh 8.9µM
COCC(C)NCc1ccc(C)cc1C (centres undefined)	G9a inh 11µM, JMJD2A Tudor 4.5µM
O=C(CSc1nc(=O)n(Cc2ccccn2)c2c1CCC2)Nc1ccccc1	none (no result: L3MBTL1 inh)
O=C1S/C(=C\C=C\c2ccco2)C(=O)N1c1ccccc1	BAZ2B block 39.8µM, G9a inh 39.8µM, JMJD2A Tudor 10µM, L3MBTL1 inh inconclusive, HP1b binding inh inconclusive
CNC(=O)c1ccsc1NC(=O)c1coc2ccccc2c1=O	G9a inh 50.1µM
O=C(O)c1cc(NC2(c3ccccc3)C(=O)c3ccccc3C2=O)ccc1Cl	none (no result: L3MBTL1 inh)
O=C(O)CSCC(=O)Nc1ccc(S(=O)(=O)N2CCCCC2)cc1	none
Cc1cc(C)nc(Nc2ccc(N3CCCC3)cc2)n1	BAZ2B block 28µM, G9a inh inconclusive, JMJD2A Tudor 35µM, HP1b binding inh inconclusive (no result: L3MBTL1 inh)
C(=C\c1ccco1)/c1ccc2ccccc2n1	BAZ2B block 40µM, L3MBTL1 inh 14µM, HP1b binding inh inconclusive (no result: G9a inh)
COc1ccccc1N1CCN(S(=O)(=O)c2c(C(=O)N3CCOCC3)c(C)n(C)c2C)CC1	JMJD2A Tudor 16µM (no result: L3MBTL1 inh)
CCOc1cc(N2CCOCC2)c(OCC)cc1NC(=O)C(C)Oc1ccccc1 (centres undefined)	JMJD2A Tudor 35.5µM (no result: BAZ2B block, G9a inh)
CCOc1ccc2cc(C3CC(c4ccco4)=NN3S(C)(=O)=O)c(=O)[nH]c2c1 (centres undefined)	JMJD2A Tudor 50µM, HP1b binding inh inconclusive (no result: G9a inh, L3MBTL1 inh)
CC(C)c1nnc(NC(=O)c2sc3ccccc3c2Cl)s1	G9a inh 45µM
Oc1ccc(/C=N/Nc2nccnc2Cl)c(O)c1	BAZ2B block 14.1µM, JMJD2A Tudor 50.1µM (no result: L3MBTL1 inh)
COc1ccc2c(c1)c1c(c(=O)n(Cc3ccccc3)c(=O)n1CC(=O)Nc1ccc(C)cc1C)n2C	none (no result: L3MBTL1 inh)
C/C(=C\C(=O)c1cccnc1)Nc1ccc(C(=O)O)cc1	BAZ2B block inconclusive, G9a inh 2.24µM, JMJD2A Tudor inconclusive (no result: L3MBTL1 inh)
Cc1nn(-c2ccccc2)c(Cl)c1/C=C1\SC(=S)N(CCCCCC(=O)O)C1=O	BAZ2B block inconclusive, JMJD2A Tudor inconclusive, HP1b binding inh inconclusive
CCOC(=O)c1c(Cc2ccccc2)c[nH]c1C	G9a inh 56µM (no result: L3MBTL1 inh)
Cc1nn(CC(=O)Nc2ccc(S(=O)(=O)N(C)C)cc2)c(C)c1[N+](=O)[O-]	none
COCCNC(=O)CSc1cc(-c2ccccc2)c2ccc(OC)cc2n1	G9a inh 22µM
CC1CC(C)CN(CC(=O)N2CCOCC2)C1 (centres undefined)	BAZ2B block 50µM, G9a inh 8.9µM, JMJD2A Tudor 25µM
O=C(O)CC(C(=O)O)N1C(=O)/C(=C/c2ccc(-c3nc4ccccc4s3)o2)SC1=S (centres undefined)	BAZ2B block 50µM, G9a inh 5µM, JMJD2A Tudor 50µM, L3MBTL1 inh 4.5µM, HP1b binding inh 28µM
Cc1[nH]c(-c2ccc(F)cc2)cc1C(=O)N1CCN(c2ccccc2F)CC1	BAZ2B block inconclusive, G9a inh 71µM, JMJD2A Tudor inconclusive, HP1b binding inh inconclusive (no result: L3MBTL1 inh)
S=c1[nH]nc(-c2ccc(Cl)cc2)n1-c1ccc(Cl)cc1	BAZ2B block inconclusive, G9a inh 8.91µM
O=C(O)c1cc(-c2ccccc2)c(N2CCOCC2)s1	G9a inh 79µM (no result: L3MBTL1 inh)
Cc1cccc(NC(=O)CSc2nnc(-c3ccncc3)n2C)c1	none
CCOC(=O)c1nc2cc3n(c(C)c-2c1C)C(C)C(C)=C3C (centres undefined)	none
